These results are taken from PubChem BioAssay AID652039 (The Scripps Research Institute Molecular Screening Center, 2013).

The campaign covered roughly 370,000 compounds. About 3,300 (0.89%) were called active. This excerpt belongs to a sample that is enriched for actives. Unmarked numbers belong to inactive results.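 Rule for the calls: active = activation above the mean of all tested compounds plus 3 SD, computed per campaign excluding outliers beyond control limits (cut at about 13% in these data); inactive = the rest.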

The experiment deals with Kallikrein-7 (Homo sapiens) (UniProt P49862). Description: activation of human kallikrein-7 proenzyme – biochemical, fluorescence intensity, primary screen (AID 652039). The following applies: purified proKLK7, EDANS-DABCYL substrate fluorescence; at 7 µM; stronger effect = higher value; 100% is mature enzyme control, 0% vehicle.
Sequence of Kallikrein-7 (Homo sapiens) (P49862 whole entry, looked up): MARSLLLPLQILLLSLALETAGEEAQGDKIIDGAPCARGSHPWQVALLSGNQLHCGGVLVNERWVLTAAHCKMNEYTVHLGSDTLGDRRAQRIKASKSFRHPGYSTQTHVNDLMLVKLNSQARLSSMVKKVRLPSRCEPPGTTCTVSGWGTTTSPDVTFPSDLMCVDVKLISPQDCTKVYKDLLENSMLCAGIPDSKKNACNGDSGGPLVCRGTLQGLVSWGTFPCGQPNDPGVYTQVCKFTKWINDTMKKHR
With `Oc1ccc2ccc3cccc[n+]3c2c1`, the activation is 16.2% (active).

As to `Cc1cc(C)nc(Nc2n[nH]c(-c3ccccc3N)n2)n1`, the activation is 6.37%.

`CC(=O)Nc1ccc(OC[C@@H](O)CN2CCC(C(O)(c3ccccc3)c3ccccc3)CC2)cc1`: the activation is 0.22%.

For `CCOC(=O)C1=C(C)OC(N)=C(C#N)C1c1cncc(-c2ccc(F)cc2)c1` (stereo unspecified), the activation was 0.49%.

Regarding `COc1cccc(NC(=O)CN(C)C(=O)c2ccccc2CCc2ccccc2)c1`, the activation was 0.07%.

`Nc1nc2cc(Cl)ccc2n1N`: the activation was 0.42%.

As for `CC(C)(C)C(=O)N1CCC[C@@]1(CO)C(=O)O`, the activation is 0.12%.

Take `COCCCn1c(C(=O)NC2CCCCC2)cc2c(=O)n3cccc(C)c3nc21`: the activation was -0.55%.

With `COc1ccc(-c2cc(=O)oc3cc(OCC(=O)N(C)C4CCS(=O)(=O)C4)ccc23)cc1` (stereo unspecified), the activation is -0.13%.

As to `COc1cc(Cl)c(C)cc1NC(=O)COC(=O)c1cc(SC)ccc1Cl`, the activation was -0.31%.

For `COCc1cc(=O)[nH]c2cc(NC(=O)C(F)(F)F)c(C)cc12`, the activation is 466% (active).

On to `Cc1cc(=O)[nH]c(SCC(=O)Nc2ccc(F)cc2F)n1`, for which the activation is -0.3%.

In the case of `CCC(=O)OCCCN1C(=O)CCC12CCC(c1ccccc1)CC2` (stereo unspecified), the activation is -0.27%.

With `COc1ccc(C(=O)COC(=O)c2ccc3ccccc3n2)cc1`, the activation is 0.19%.

On to `CCOC(=O)c1cccc(NC(=O)CN(C)S(=O)(=O)c2ccc(-c3cocn3)s2)c1`, for which the activation was -0.02%.

Consider `c1csc(-c2nnc(SCc3nc4ccccc4[nH]3)o2)c1`, for which the activation was 1.12%.

Turning to `CCc1ccccc1NC(=O)CSc1nnc(-c2cccs2)o1`, the activation was 0.68%.

With `COCc1cc(=O)[nH]c(-c2ccc(C(F)(F)F)cc2)n1`, the activation was 0.23%.

On to `Cc1ccc(-c2nnc(SCC(=O)Nc3ccc(Oc4ccccc4)cc3)n2Cc2ccco2)cc1`, for which the activation was -0.21%.

On to `CN(C(=O)C1CCOC1)c1nnc(-c2cccnc2)s1` (stereo unspecified), for which the activation is 1.7%.

As to `CC(=O)Oc1ccc2c(C)c(CC(C)O)c(=O)oc2c1` (stereo unspecified), the activation is 57.1% (active).

For `CNC(=O)COC(=O)c1cc(-c2ccc(OC)cc2)nc2ccccc12`, the activation is 113% (active).

In the case of `COc1ccc(-c2cc(-c3nnc(SCC(=O)Nc4cccc5ccccc45)n3N)[nH]n2)cc1`, the activation was 0.07%.

For the compound `CCCCCC(=O)Nc1ccc(S(=O)(=O)Nc2ccc(Cl)nn2)cc1`, the activation is -0.08%.

Turning to `C#CCN([C@H](C(=O)OC)C(C)CC)S(=O)(=O)c1ccccc1Br` (stereo partly specified), the activation is 0.19%.

For `COC(=O)C1(C)NC(c2ccccc2OC)C2C(=O)N(c3ccccc3)C(=O)C21` (stereo unspecified), the activation was 0.39%.

`Cc1nc2cccnc2nc1C`: the activation was -0.19%.

For the compound `COc1ccc(CSc2nnc(SCC(=O)Nc3ccccc3C(F)(F)F)s2)cc1`, the activation was 0.45%.

`CC(=O)c1ccc(NC(=O)CSc2nc3ccccc3c(=O)n2CCCN2CCOCC2)cc1`: the activation was 0.28%.

Regarding `CCCCC(=O)Nc1ccc(C(=O)NCCCn2ccnc2)cc1`, the activation is 0%.

Turning to `CCOC(=O)C1=C(O)/C(=C/c2ccc(OCC(=O)Nc3ccc(C)cc3)cc2)N=C1C`, the activation is 31.9% (active).

Consider `COC(=O)C1CN(CCc2ccccc2)CCS(=O)(=O)N1Cc1ccc(F)cc1` (stereo unspecified), for which the activation is -0.24%.

For `CC(=O)N1CCN(C(=O)c2cc(-c3ccc(C)o3)nc3ccccc23)CC1`, the activation is 35.2% (active).

For the compound `Cc1cccc(NC(=O)c2ccc3c(=O)n(CC4CCCO4)c(=S)[nH]c3c2)c1` (stereo unspecified), the activation was -0.97%.

Regarding `COc1ccc(C2CC(c3cccs3)Nc3nnnn32)cc1` (stereo unspecified), the activation is 0.65%.

Regarding `COc1ccc(-n2c(SCC(=O)OC(C)C)nnc2-c2ccccn2)cc1`, the activation was -0.5%.

Take `CCN(CC(=O)Nc1c(F)cccc1F)C(=O)c1cnc(C)cn1`: the activation was -0.38%.

For `CCOc1ccc(S(=O)(=O)NCCC(=O)NCC2CCCO2)cc1` (stereo unspecified), the activation is 0.66%.

Take `C[C@H]1CCC/C=C/C(=O)c2c(O)cc(O)cc2CC(=O)O1`: the activation is 0.41%.

With `COc1cccc(-c2nc3n(n2)C(c2ccccc2Cl)C(C(N)=O)=C(C)N3)c1` (stereo unspecified), the activation was 0.67%.

`CC(C)c1ccc(C2C(C#N)=C(N)Oc3c2oc(CO)cc3=O)cc1` (stereo unspecified): the activation was 0.31%.

Consider `O=C(NC1CCCCN(Cc2cccc(C(F)(F)F)c2)C1=O)c1ccccc1I` (stereo unspecified), for which the activation is 0.36%.

Take `COc1cccc(/C=C/C(=O)Nc2ccc3c(c2)OCCO3)c1`: the activation is -0.23%.

As for `CCn1c(=N)c(C(=O)NCCCOC)cc2c(=O)n3cccc(C)c3nc21`, the activation is 62.3% (active).

As for `CC(=O)C[C@@H]1OC[C@H](C)N1S(=O)(=O)c1ccc(C)cc1`, the activation is -0.26%.

In the case of `CC(OC(=O)c1ccccc1NCCO)C(=O)Nc1ccnn1C(C)C` (stereo unspecified), the activation was 32.9% (active).

As to `O=C(CSc1nc2ccccc2n1Cc1ccccc1Cl)N/N=C\c1c[nH]c2ccccc12`, the activation is 0.56%.

Turning to `Cc1cc(NC(=O)CCN2CCN(Cc3ccccc3)CC2)ccc1Br`, the activation was 0.91%.

Consider `Cc1nc2ccccc2nc1CC(O)(c1ccccc1)c1ccccc1`, for which the activation was -0.46%.

Consider `COc1ccccc1C(=O)COC(=O)CNS(=O)(=O)c1ccc(NC(C)=O)cc1`, for which the activation is 0.48%.

`CC(=O)Nc1cc(-c2ccccc2F)cn2c(-c3cccc(C(F)(F)F)c3)cnc12`: the activation was -0.51%.

`Clc1ccc(C(Cn2ccnc2)OCc2ccsc2Cl)c(Cl)c1` (stereo unspecified): the activation was 0.44%.

For `CCC(=O)Nc1c(S(=O)(=O)c2ccccc2)c2nc3ccccc3nc2n1Cc1ccccc1`, the activation is -55%.

`COc1cccc(OCc2cc(/C=N/NC(=O)c3nc(Cl)c(Cl)c(N)c3Cl)ccc2OC)c1`: the activation was 48.2% (active).

`COC(=O)C1=CN(C)C=C(C(=O)OC)C1c1ccc(Cl)cc1Cl`: the activation is 0.08%.

For `CC(=O)N1C(=O)C2(Nc3ccccc3N2)c2ccccc21`, the activation was -5.83%.
